Tat transport = blocks Tat-dependent protein export in E. coli; E. coli MC4100 TorA-mCherry Tat export, fluorescence; hit rate 0.036% among 340,000; inhibition, % at 10 µM; AID 488895;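 active = mean replicate inhibition at least 50% and at least half of replicates individually reaching 50%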;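 also: exported cargo escapes ClpAP degradation while cytoplasmic cargo is degraded and loses fluorescence; 0% = median of neutral control wells and 100% = median of NaSCN control wells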
E coli growth-1 = E. coli growth inhibition; Escherichia coli growth, OD600, 23 h; active compounds read low; AID 1053175; hit rate 0.21% among 330,000; OD600 absorbance (no concentration beside the values);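 active = OD600 absorbance below the run mean of sample wells minus 3.6 SD, in any replicate, cut at about 0.56 in these data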
E coli growth-2 = bacterial growth inhibition, counter-screen for AddAB inhibitors; E. coli V3065 growth, OD600 absorbance, 18 h; inhibition, % at 11.9 µM; hit rate 0.27% among 330,000;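 active = inhibition above the campaign's mean inhibition across all tested compounds plus 3 SD, cut at about 9.9% in these data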;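 also: uninfected addAB+ strain grown without phage in ampicillin broth; 0% = DMSO wells and 100% = ciprofloxacin 0.95 µg/ml wells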
phage Ecoli inh = E. coli growth loss with phage present. hit rate 0.26% among 360,000. growth absorbance. inhibition, % at 11.9 µM. AID 651602; in the data active = inhibition above about 11%
AI-2 QS modul = Vibrio harveyi AI-2 quorum sensing modulation; hit rate 0.4% among 300,000; Vibrio harveyi JMH597 AI-2 luminescence/OD600 ratio, 9 h; active compounds read low; strain lacks LuxN and CqsS sensors; 0 = neutral-control median; AID 2094; activity change, % at 7.5 µM; in the data active = activity change below about -75%, passing the limit was not always enough;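 also: luminescence divided by OD600 gain over 9 h not by final OD600 alone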
AddAB inh = less growth of phage-infected E. coli with AddAB. E. coli expressing H. pylori AddAB, absorbance growth. inhibition, % at 11.9 µM. hit rate 0.29% among 330,000. AID 435030; in the data active = inhibition above about 12%;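 also: 0% = vehicle wells of infected cells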
RecBCD conf = confirmation: growth loss of phage-infected RecBCD+ E. coli (RecBCD inhibitor screen); AID 651982; hit rate 45% among 890; E. coli V66 + T4 2- phage, growth OD; shares compounds with phage Ecoli inh; inhibition, % at 11.9 µM;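 active = mean inhibition over triplicates exceeding the hit threshold derived in the original primary screen, cut at about 11% in these data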
Ecoli viability = counter-screen for RecBCD inhibitors: inhibitors of bacterial viability; AID 651983; hit rate 29% among 890; shares compounds with phage Ecoli inh; inhibition, % at 11.9 µM; E. coli viability, absorbance (OD) growth; in the data active = inhibition above about 20%;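 also: E. coli strain V66 grown with compound alone and no phage infection; 0% = bacteria with DMSO vehicle only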
AddAB phage OD = growth loss of phage-infected AddAB E. coli, RecBCD counter-screen. hit rate 45% among 890. AID 651984. shares compounds with phage Ecoli inh. inhibition, % at 11.9 µM. E. coli expressing H. pylori AddAB + T4 phage, OD growth; gene 2 mutant T4, recBCD-deleted host;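 active = mean inhibition above the solvent-only control wells' mean plus 3 SD, cut at about 22% in these data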;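 also: higher means less bacterial growth from phage killing when AddAB is blocked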
Active calls of the source: *; . = no result given; ! = repeats disagree. A selection: hits, their analogues and other compounds. The true share with any hit is near 0.79%.

SMILES	Tat transport	E coli growth-1	E coli growth-2	phage Ecoli inh	AI-2 QS modul	AddAB inh	RecBCD conf	Ecoli viability	AddAB phage OD
COC(=O)C1=C(c2ccc(F)cc2OCc2ccccc2)CC2CCC1N2C(=O)NC1Cc2ccccc2C1 (stereo not drawn)	.	0.742	.	.	.	.	.	.	.
O=c1c2ccccc2nc(/C=C/c2ccc([N+](=O)[O-])o2)n1-c1ccc(O)cc1	-3.7	0.67	.	11.6*	17.8	.	5.7	9.2	39.8*
COC(=O)C1=C(c2ccc(OC(F)(F)F)cc2)CC2CCC1N2C(=O)NCc1ccc(F)cc1 (stereo not drawn)	.	0.684	.	.	.	.	.	.	.
Oc1cc(Cl)c(Cl)c(Cl)c1Cl	-9.2	.	.	13.4*	.	.	13.9*	18.8	17.4
COC(=O)C1=C(c2cc3ccccc3o2)CC2CCC1N2C(=O)NCCNC(C)=O (stereo not drawn)	.	0.701	.	.	.	.	.	.	.
Cc1cc2c(C(C)C)c(O)c(O)c(C=O)c2c(O)c1-c1c(C)cc2c(C(C)C)c(O)c(O)c(C=O)c2c1O	.	.	.	15.0*	50.7	.	5.3	5.2	7.0
O=C(Cn1cc(C(=O)c2ccccc2F)c2ccccc21)NCc1ccco1	-3.9	0.655	2.5	0.0	31.6	1.7	.	.	.
Cc1cccc(-n2c(/C=C/c3ccc([N+](=O)[O-])o3)nc3ccccc3c2=O)c1	-3.9	0.653	3.1	2.5	15.1	4.8	.	.	.
CN(C)[C@@H]1C(=O)C(C(N)=O)=C(O)[C@@]2(O)C(=O)C3=C(O)c4c(O)cccc4[C@@](C)(O)[C@H]3C[C@@H]12	.	.	-0.9	.	38.4	-0.8	.	.	.
COCCNC(=O)Cn1cc(C(=O)c2ccccc2F)c2ccccc21	-0.8	0.648	-1.3	43.6*	4.8	-2.2	-1.7	-2.1	-3.0
CC(N)CN1CCc2ccc(Br)cc21 (stereo not drawn)	.	0.709	.	.	.	.	.	.	.
CN(C)[C@@H]1C(=O)C(C(N)=O)=C(O)[C@@]2(O)C(=O)C3=C(O)c4c(O)cccc4[C@@](C)(O)C3[C@H](O)C12 (stereo partly drawn)	149.8*!	.	-0.2	97.8*	-81.6*	0.4	101.1*	102.4*	102.4*
O=[N+]([O-])c1ccc(N2CCOCC2)c2c1no[n+]2[O-]	.	.	.	16.8*	.	.	10.7	13.1	97.8*
O=[N+]([O-])c1ccc(N2CCOCC2)c2cccnc12	-2.1	0.694	1.8	3.9	5.4	2.2	.	.	.
O=[N+]([O-])c1oc2ccc3ccccc3c2c1CCO	-7.9	.	.	99.6*	.	.	103.7*	105.0*	103.3*
CN(C)[C@@H]1C(=O)C(C(N)=O)=C(O)[C@@]2(O)C(=O)C3=C(O)c4c(O)ccc(Cl)c4[C@@](C)(O)C3C[C@@H]12 (stereo partly drawn)	150.3*	.	.	99.1*	.	.	101.2*	103.6*	105.4*
COC(=O)C1=C(c2ccc(-c3ccccc3)c(F)c2)CC2CCC1N2C(=O)N1CCCCC1 (stereo not drawn)	.	0.731	.	.	.	.	.	.	.
CC(Cc1ccccc1)NC(=O)CCCCC(=O)NC(C)Cc1ccccc1 (stereo not drawn)	1.4	.	0.4	13.9*	.	0.0	-3.2	-2.4	-2.2

Screens as filed in PubChem BioAssay.
